# Compounds with a hit are over-represented: about 2.5% of the library has one in this group of screens.
# Cruzain noTriton – qHTS Assay for Promiscuous and Specific Inhibitors of Cruzain (without detergent). Cruzipain (Trypanosoma cruzi), P25779. purified cruzain, Z-FR-AMC fluorescence, no detergent. Potency, µM, for inactives: max response, negative = inhibition, hits mostly inhibitors. hit rate 2.3% among 200,000;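 further: plate controls were enzyme without inhibitor for no effect and buffer without enzyme for full effect; nearly all actives have a fitted effect of over 40% in size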
# Target sequence (P25779 123-467 limits assumed): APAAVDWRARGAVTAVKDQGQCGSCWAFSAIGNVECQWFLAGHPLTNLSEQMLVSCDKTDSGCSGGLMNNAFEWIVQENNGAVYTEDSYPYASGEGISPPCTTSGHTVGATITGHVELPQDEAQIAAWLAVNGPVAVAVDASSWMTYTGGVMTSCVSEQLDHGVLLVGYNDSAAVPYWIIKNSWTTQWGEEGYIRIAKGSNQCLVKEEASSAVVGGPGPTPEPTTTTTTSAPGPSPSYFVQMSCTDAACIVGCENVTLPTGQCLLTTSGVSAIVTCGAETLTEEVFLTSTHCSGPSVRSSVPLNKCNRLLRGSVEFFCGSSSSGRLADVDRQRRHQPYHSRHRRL
#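 Purified cruzain at 1.5 nM, pre-incubated 15 min with compound at room temperature in 100 mM sodium acetate pH 5.5, 5 mM DTT, 0.00005% Triton X-100. Reaction started with 2 uM Z-FR-AMC; AMC fluorescence increase over 60 s gives rate.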
# Cruzain inh Det – qHTS Assay for Promiscuous and Specific Inhibitors of Cruzain (with detergent) | purified cruzain, Z-FR-AMC fluorescence, 0.01% Triton | Potency, µM, for inactives: max response, negative = inhibition, most hits filed as inhibitors | hit rate 0.43% among 200,000 | AID 1478, 2009;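 further: plate controls were neutral wells for no effect and buffer without enzyme for full effect; nearly all actives have a fitted effect of over 40% in size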
#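 Cruzain (1.5 nM) preincubated 15 min at RT with compound in 100 mM sodium acetate pH 5.5, 5 mM DTT, 0.01% Triton X-100. Reaction started with 2 uM Z-FR-AMC; AMC fluorescence (ex 360/em 450 nm) change over 60 s gave rate.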
# Starred values were filed as active, the others as inactive; ? = inconclusive. The call rests on the fitted dose curve; in most records, active means well fitted curve in the direction sought with a large enough effect; inconclusive means small, poorly fitted or top-dose-only effect, or another doubt; inactive means no such curve, though single readings can be large; an effect the other way counts as inactive or inconclusive. Potency means the concentration at half of the fitted maximal effect.
SMILES,Cruzain noTriton,Cruzain inh Det
Cc1c(Cl)cc(C(C)(C)C)c(O)c1Cc1c(C)c(Cl)cc(C(C)(C)C)c1O,-6.0%,2.6%
Cc1cc(C)n2nc(CNC(=O)c3ccccc3Cl)nc2n1,-10.6%,-2.8%
COCC(=O)Nc1ccc(Nc2ccccc2)cc1,25.1µM*,4.7%
CCOC(=O)c1cc(-c2ccccc2)sc1NC(=O)C(C)(C)C,-3.8%,0.5%
CCCCCCCCNc1nc(Cl)nc(NCc2ccco2)n1,15.8µM*,-2.0%
Nc1nc(-c2cccnc2)cc(-c2cc(-c3cccnc3)nc(N)n2)n1,4.2%,-0.6%
Cc1nn(-c2ccccc2)c(N2CCCC2)c1/C=C1\N=C(c2ccc(OC(C)C)cc2)OC1=O,5.01µM*,1.41µM*
O=C(Nc1ccc(F)cc1)C(c1ccccc1)N1CCN(S(=O)(=O)c2ccc3ccccc3c2)CC1 (centres undefined),?,-1.7%
CC(C)[C@H](NC(=O)c1ccccc1)C(=O)OCc1nc2scc(-c3ccccc3)c2c(=O)[nH]1,?,-5.9%
COc1ccc(-c2onc3ccc(Cl)cc23)cc1,-4.7%,-5.1%
COc1ccc(CNC(=O)c2cccn2-c2nnc(N3CCCC3)s2)c(OC)c1,7.4%,1.8%
CCOc1ccc(Nc2sc(C(=O)c3ccc4c(c3)OCO4)c(N)c2S(=O)(=O)c2ccc(C)cc2)cc1,3.16µM*,-2.6%
O=C(Nc1ccccc1-c1nnn(CC(=O)N2CCCc3ccccc32)n1)c1ccc(Cl)cc1,31.6µM*,-6.4%
CCn1c(C(=O)NCc2cc(Br)ccc2OC)cc2oc3ccccc3c21,31.6µM*,-5.4%
Cc1onc(-c2ccccc2Cl)c1C(=O)OCC(=O)c1ccc2c(c1)OCCO2,25.1µM*,-2.9%
COc1cccc(C(=O)Nc2nc(-c3ccc(Br)cc3)ns2)c1,25.1µM*,-2.0%
CN(CCc1ccccn1)c1ccc2c(c1)C(=O)c1ccccc1-2,-12.1%,-10.0%
COc1ccc(-c2c(C#N)c(SCC(=O)Nc3ccccc3C)nc(C)c2C(=O)Nc2ccc(Cl)cc2)cc1,-20.9%,5.7%
CSc1nnc2c3cc(F)ccc3n(Cc3ccccc3)c2n1,-15.7%,-28.7%
COc1cc(OC)c(C(=O)NCc2nc(-c3ccccc3)no2)cc1OC,?,-6.6%
Cc1sc2ncnc(Sc3ccccc3C(=O)Nc3ccc(C#N)cc3)c2c1C,12.4%,-4.6%
Cc1cc(C(=O)COC(=O)C2=COCCO2)c(C)n1-c1ccc2c(c1)OCO2,-14.4%,-3.2%
COC(=O)c1ccccc1NC(=O)Cc1noc2ccc(C)cc12,2.4%,-4.2%
N#C/C(=C/c1ccc(N2CCCC2)c([N+](=O)[O-])c1)c1nc2ccccc2[nH]1,-20.6%,-0.7%
C/C(=C\CO)CCO,-8.5%,5.9%
SMILES,Cruzain noTriton,Cruzain inh Det
COc1cc(NC(=O)COC(=O)CNC(=O)c2ccc(C)cc2)c(C)cc1[N+](=O)[O-],12.6µM*,12.6µM*
Cc1ccc(NC(=O)N2N=C(c3ccc(F)cc3)CC2c2ccc(F)cc2)cc1 (centres undefined),1.26µM*,1.4%
COc1ccc(-c2cn(/N=C/c3ccc(Cl)cc3Cl)c(N)n2)cc1,7.94µM*,-21.4%
Cc1ccc(N2CCN(S(=O)(=O)c3ccc(F)c(C(=O)Nc4ccc(Cl)cc4Cl)c3)CC2C)cc1 (centres undefined),-8.9%,0.7%
O=C(NCc1ccco1)c1nc2ccccc2s1,-3.9%,-6.0%
COc1ccc(-c2nnc(SCC(=O)Nc3cccc(C(F)(F)F)c3)nc2-c2ccc(OC)cc2)cc1,-22.1%,-5.3%
Cc1cccc(NC(=O)CCNC(=O)c2ccco2)c1,5.5%,5.9%
CCOC(=O)c1ccc(N2C(=O)c3n[nH]c(-c4cccs4)c3C2c2ccc(C)cc2)cc1 (centres undefined),-7.9%,-1.9%
Cc1ccc(S(=O)(=O)c2c(Nc3ccc(C)c(C)c3)sc(C(=O)c3ccc4c(c3)OCO4)c2N)cc1,2.51µM*,-2.4%
CCOC(=O)c1c(S(=O)(=O)N2CCCC(C(=O)NCc3ccc(Cl)cc3)C2)c(C)n(C)c1C (centres undefined),?,-2.7%
COC(=O)c1ccc(C23CC2(C(NP(=O)(c2ccccc2)c2ccccc2)c2ccccc2)C3)cc1 (centres undefined),-8.1%,-7.0%
CCOC(=O)c1c(C2COc3ccccc3O2)csc1NC(=O)c1ccccc1 (centres undefined),25.1µM*,-13.1%
Cc1ccc2nc(-c3ccc(NC(=O)CN4C(=O)c5ccccc5C4=O)cc3)sc2c1,-9.5%,-0.3%
C=CCOC(=O)/C(=C\C=C\c1ccccc1)NC(=O)c1ccccc1,?,14.1µM*
COC(=O)c1ccccc1NC(=O)Cc1nc(-c2ccccc2)sc1-c1ccc(C)cc1,25.1µM*,-4.0%
O=C(O)CSc1nnnn1-c1ccc2c(c1)OCCO2,-4.8%,-7.7%
N#Cc1ccc(CS(=O)(=O)c2ccccc2)cc1,0.1%,1.0%
CC(C)c1ccc(C(O)(C(=O)O)c2ccc(C(C)C)cc2)cc1,13.2%,-6.2%
COc1ccc(-c2nc(SCC(=O)Nc3ccc4c(c3)OCO4)c(-c3ccccc3)[nH]2)cc1,?,-6.7%
O=S(=O)(c1ccc2[nH]c3c(c2c1)CCCCC3)N1CCN(c2cccc(Cl)c2)CC1,7.94µM*,-0.9%

# High-throughput results: PubChem, National Center for Advancing Translational Sciences (NCATS)
